In PubChem BioAssay AID1347056 (Sanford-Burnham Center for Chemical Genomics, 2019):
Screen size: about 360,000 compounds; about 3,600 (1%) were called active. For the sample, actives were picked, then their nearest neighbours and some compounds at random. Unmarked numbers belong to inactive results.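 How the source made its calls: active means compounds whose plate-normalised and pattern-corrected inhibition of the luciferase reporter signal at the single screening dose is 50% or more; inactive means the rest.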

Test: TROY pathway blockers in reporter cells – Q293 LMP1-TROYcd cells, NF-kB luciferase, uHTS, primary screen (AID 1347056)
Settings: 4 h, at 10 µM, hits give high values

Question: Which inhibition does the source give for `Cc1ccc(SCC(=O)Nc2ccc3c(c2)OCCO3)cc1` here?
Answer: -62.5%

Question: For `COC(=O)C1=C(C(=O)OC)[C@@H]2N(C)c3ccccc3[C@@]23C[C@@H](C(=O)OC)N(C(=O)c2ccco2)C3=N1`, which inhibition is on record?
Answer: 7.75%

Question: With `O=C(NC1=CC(=O)c2ccccc2C1=O)c1ccccc1` as the molecule, how does the inhibition read?
Answer: 63.7% (active)

Question: Which inhibition does the source give for `CCOc1ccc(CCNC(=O)CCc2nnc3ccc(N4CCCC4)nn23)cc1OCC` here?
Answer: 3.54%

Question: With `CCOC(=O)C(C)n1nc(-c2ccccc2)c2ccccc2c1=O` (stereo not given) as the molecule, how does the inhibition read?
Answer: 7.19%

Question: For `CC(=O)c1c(C)[nH]c(C(=O)COC(=O)c2cccc(S(=O)(=O)N(C)c3ccccc3)c2)c1C`, which inhibition is on record?
Answer: 71% (active)

Question: Which inhibition does the source give for `Cc1cc(C(=O)CSc2nc(N)cc(=O)[nH]2)c(C)n1-c1cccc(F)c1` here?
Answer: -1.75%

Question: Which inhibition does the source give for `C/C(CC(=O)N1CCN(C=O)CC1)=N\NC(=O)c1ccc(Br)cc1` here?
Answer: -8.44%

Question: For `c1ccc(Cc2c(-c3ccco3)nc3c4ccccc4ccn23)cc1`, which inhibition is on record?
Answer: 3.44%

Question: Which inhibition does the source give for `O=c1[nH][nH]c(C(F)(F)F)c1C=NCc1ccccc1Cl` here?
Answer: -4.3%

Question: With `COc1ccccc1C(=O)c1ccccc1C(=O)c1ccccc1` as the molecule, how does the inhibition read?
Answer: 9.22%

Question: With `O=C(CNC(=O)c1ccccc1)NCC(=O)OCc1ccc(Cl)cc1` as the molecule, how does the inhibition read?
Answer: 17.5%

Question: For `CC(=O)c1cccc(NC(=O)C2CCN(C(=O)c3ccccc3Cl)CC2)c1`, which inhibition is on record?
Answer: 1.66%

Question: With `CC(=O)c1ccc(NC(=O)C(C)N(C)CC(=O)Nc2ccccc2Cl)cc1` (stereo not given) as the molecule, how does the inhibition read?
Answer: 7.44%

Question: For `Cc1nc(Nc2ccccc2F)c2nnn(Cc3ccccc3Cl)c2n1`, which inhibition is on record?
Answer: -1.4%

Question: For `COc1ccc(-c2c(C)cc3oc(=O)cc(-c4ccccc4)c3c2C)cc1C=O`, which inhibition is on record?
Answer: 50.3% (active)

Question: With `CC(=O)Nc1cccc(-c2cc(NC(C)=O)c3ncc(-c4ccccc4)n3c2)c1` as the molecule, how does the inhibition read?
Answer: 80.3% (active)

Question: Which inhibition does the source give for `Cc1ccc(CSc2nc(-c3ccccc3)c(C#N)c(=O)[nH]2)cc1` here?
Answer: 54% (active)

Question: Which inhibition does the source give for `Fc1ccccc1-c1cc2cc3c(cc2cn1)OCO3` here?
Answer: -40.9%

Question: Which inhibition does the source give for `CC(NCC(=O)Nc1cc(Cl)cc(Cl)c1)c1ccccc1` (stereo not given) here?
Answer: 17.5%

Question: Which inhibition does the source give for `COc1ccc(-c2nc3ccc(Br)cn3c2Cc2ccc(C)cc2)cc1OC` here?
Answer: -36.6%

Question: Which inhibition does the source give for `COCCCNC(=O)CNC(=S)N(Cc1cc(OC)c(OC)c(OC)c1)C1CCCC1` here?
Answer: 10.9%

Question: Which inhibition does the source give for `COCCN1C(=O)c2oc3c(C)cc(C)cc3c(=O)c2C1c1cccc(O)c1` (stereo not given) here?
Answer: 1.51%

Question: Which inhibition does the source give for `COc1ccc(C(=NN)c2ccc(OC)cc2)cc1` here?
Answer: -42.8%

Question: For `COc1ccc(OC)c(NC(=O)CN(C)CCOc2ccc(Br)cc2)c1`, which inhibition is on record?
Answer: 9.37%

Question: Which inhibition does the source give for `Cc1cccc(-c2nc3ccc(C(=O)NCCN4CCN(C)CC4)cc3nc2-c2cccc(C)c2)c1` here?
Answer: -28%

Question: For `CCCNC(=O)c1ccccc1NC(=O)CSCc1ccc(OC)cc1`, which inhibition is on record?
Answer: -1.25%

Question: With `Cc1ccccc1-n1nc(C)c2c1N=C1C(Cl)=CC(Cl)=CN1C2c1ccc(C(=O)O)cc1` (stereo not given) as the molecule, how does the inhibition read?
Answer: 1.29%

Question: For `COc1cc2c(cc1OC)C(=O)NCC(C)(C)O2`, which inhibition is on record?
Answer: 32.5%

Question: With `N#Cc1c(/N=C/N2CCCC2)oc(-c2ccccc2)c1-c1ccccc1` as the molecule, how does the inhibition read?
Answer: 51.8% (active)

Question: With `Cc1ccc(CC(=O)Nc2cccc(C#N)c2)cc1` as the molecule, how does the inhibition read?
Answer: 5.18%

Question: With `CC(=O)c1ccc(-c2cnc3c(NC=O)cc(-c4cccc(NS(C)(=O)=O)c4)cn23)cc1` as the molecule, how does the inhibition read?
Answer: 22.6%

Question: Which inhibition does the source give for `COc1cc(NC(=O)COc2ccccc2Cl)ccc1NC(=O)C(C)C` here?
Answer: -6.06%

Question: Which inhibition does the source give for `Cc1cc(NS(=O)(=O)c2ccc(NC(=O)c3cccnc3)cc2)nc(C)n1` here?
Answer: 9.3%

Question: With `Cc1ccc(-c2nc3ccc(Cl)cn3c2Cc2ccccc2)cc1` as the molecule, how does the inhibition read?
Answer: -69.6%

Question: Which inhibition does the source give for `COc1ccc2c(c1)C(SCC(=O)NCc1ccccc1)CC(C)(C)O2` (stereo not given) here?
Answer: -9.24%

Question: For `Cc1sc(NC(=O)C2=COCCO2)c(C#N)c1C`, which inhibition is on record?
Answer: -29.2%

Question: Which inhibition does the source give for `Cc1ccc(C(O)c2ncc(-c3ccccc3F)[nH]2)cc1F` (stereo not given) here?
Answer: -21.9%

Question: For `Cc1ccc(OCC(=O)c2cc(C)n(Cc3ccco3)c2C)c([N+](=O)[O-])n1`, which inhibition is on record?
Answer: -2.73%

Question: Which inhibition does the source give for `CCOC(=O)/C(=C\c1ccc([N+](=O)[O-])cc1)C(=O)c1cc(C(C)=O)c(Nc2ccccc2)s1` here?
Answer: 1.46%

Question: Which inhibition does the source give for `O=C(Cn1c(-c2cscn2)nc2ccccc21)Nc1ccc(Cl)cc1` here?
Answer: 6.66%

Question: With `FC(F)(F)Oc1ccccc1C(c1nnnn1C1CCCCC1)N1CCN(C/C=C/c2ccccc2)CC1` (stereo not given) as the molecule, how does the inhibition read?
Answer: 5.81%

Question: With `COc1ccc(CNC(=O)C2CCN(S(=O)(=O)N3CCOCC3)CC2)cc1` as the molecule, how does the inhibition read?
Answer: 7%

Question: With `O=C1Cc2ccccc2Sc2ccc(Cl)cc21` as the molecule, how does the inhibition read?
Answer: -41.4%

Question: With `O=C(COC(=O)c1ccccc1)c1ccc2c(c1)OCCO2` as the molecule, how does the inhibition read?
Answer: 80.8% (active)

Question: For `Cc1cc(Cl)c(S(=O)(=O)N(C)C)cc1OCC(N)=O`, which inhibition is on record?
Answer: 0.31%

Question: With `O=C(NCC(=O)N1CCN(c2ccccc2O)CC1)c1ccc2ccccc2c1` as the molecule, how does the inhibition read?
Answer: 71.8% (active)

Question: Which inhibition does the source give for `COc1ccc(-c2c(C)cc3oc(=O)cc(-c4ccccc4)c3c2C)cc1F` here?
Answer: -22%

Question: Which inhibition does the source give for `Cc1ccc(C)c(Cn2nnc3c(=O)[nH]c(C(=O)Nc4ccc(F)cc4)nc32)c1` here?
Answer: 30.7%

Question: For `CC1CN(C(=S)SCC(=O)c2ccccc2)CC(C)O1` (stereo not given), which inhibition is on record?
Answer: -38.2%

Question: With `CCOC(=O)CN(C)S(=O)(=O)c1ccc(-c2cc(C(=O)OC)sc2C(F)(F)F)cc1` as the molecule, how does the inhibition read?
Answer: 87.2% (active)

Question: For `CC(C)c1ccc(NS(=O)(=O)c2cn(C)c(=O)n(C)c2=O)cc1`, which inhibition is on record?
Answer: -2.58%

Question: Which inhibition does the source give for `Cc1cc(C)nc(S/C=C/C(=O)c2ccccc2)n1` here?
Answer: 54% (active)

Question: For `CN1OC[C@@H]2CN(S(=O)(=O)c3cccc(C(F)(F)F)c3)[C@H](c3ccc(-c4cc5ccccc5o4)cc3)C[C@@H]21`, which inhibition is on record?
Answer: 64.2% (active)

Question: Which inhibition does the source give for `N#Cc1c(-c2ccccc2)nc(SCc2cccc(C(F)(F)F)c2)[nH]c1=O` here?
Answer: 41.2%

Question: With `Cc1ccc(C2=NN(C(=O)CSc3nc(N)cc(N)n3)C(c3ccco3)C2)cc1` (stereo not given) as the molecule, how does the inhibition read?
Answer: -20.4%

Question: Which inhibition does the source give for `Cc1cccc(-n2c(SCC(N)=O)nc3c(c2=O)C2(CCCCC2)Cc2ccccc2-3)c1` here?
Answer: 51% (active)

Question: Which inhibition does the source give for `O=C(CN(Cc1ccccc1)C(=O)CCC(=O)Nc1ccccn1)NCCc1ccccc1` here?
Answer: -13.3%

Question: For `Cc1cccc(C(=O)Nc2ccc3c(c2)C(=O)N(CC(C)C)C3=O)c1`, which inhibition is on record?
Answer: -12.3%

Question: Which inhibition does the source give for `c1ccc(CN2CCC(N=C3NN=C(c4ccc5c(c4)OCCO5)CS3)CC2)cc1` here?
Answer: 77.6% (active)
